Results filed as inconclusive are left out. A call without a number means that no potency is given here. Active and inactive are the calls of the source. Calls come from the whole dose curve.

Sequence of Acetylcholinesterase (Homo sapiens) (P22303 whole entry, looked up): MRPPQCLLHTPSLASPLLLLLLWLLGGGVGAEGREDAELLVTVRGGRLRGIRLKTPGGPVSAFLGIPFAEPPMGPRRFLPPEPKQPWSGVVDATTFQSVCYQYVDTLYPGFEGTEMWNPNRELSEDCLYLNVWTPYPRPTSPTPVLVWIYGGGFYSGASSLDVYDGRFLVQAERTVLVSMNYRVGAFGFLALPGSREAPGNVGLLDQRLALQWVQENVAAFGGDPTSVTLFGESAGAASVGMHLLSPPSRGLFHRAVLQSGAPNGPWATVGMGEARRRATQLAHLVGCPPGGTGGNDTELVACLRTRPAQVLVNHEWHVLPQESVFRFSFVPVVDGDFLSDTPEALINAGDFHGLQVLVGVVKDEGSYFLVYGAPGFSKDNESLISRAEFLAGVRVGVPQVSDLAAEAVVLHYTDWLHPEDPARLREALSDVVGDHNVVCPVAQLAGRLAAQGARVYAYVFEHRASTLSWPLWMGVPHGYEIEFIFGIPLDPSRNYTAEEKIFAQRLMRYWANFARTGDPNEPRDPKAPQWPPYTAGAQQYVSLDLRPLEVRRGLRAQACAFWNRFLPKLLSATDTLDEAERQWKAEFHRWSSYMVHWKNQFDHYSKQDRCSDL

In this assay the target is Acetylcholinesterase (Homo sapiens) (UniProt P22303). The assay can be described thus: Acetylcholinesterase (AChE) small molecule antagonists: fluorescence cell-based qHTS assay (AID 1347398). Note: nearly all actives have a fitted effect of over 50% in size. The settings on record: SH-SY5Y cells; Potency: AChE activity; outcome: AChE activity; series mostly up to 115 µM. In a few lines:
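SH-SY5Y cells (2000/well), attached overnight, incubated with compound 30 min at 37 C. Acetylthiocholine plus Thiolite Green then added for 40 min at room temperature. Thiocholine fluorescence (Ex/Em 490/520 nm) reports cellular AChE activity.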
In general terms: Quantitative high-throughput screening tests each substance at several concentrations.
As to `N#Cc1ccc(C2CCCc3cncn32)cc1` (centres undefined), the Potency entry is “inactive”.

In the case of `Cc1onc(-c2ccccc2)c1-c1ccc(S(N)(=O)=O)cc1`, the Potency entry is “inactive”.

As for `CCOCN(C(=O)CS(=O)(=O)O)c1c(C)cccc1CC`, the Potency entry is “inactive”.

On to `CNCC(O)c1ccc(O)c(O)c1` (centres undefined), for which the compound was called inactive.

As to `CCN(CC)c1ccc(C=O)cc1`, the Potency result was “inactive”.

Turning to `CCCN(CCC)C(=O)C(CCC(=O)O)NC(=O)c1ccccc1` (centres undefined), the Potency entry was “inactive”.

As for `N#CCCCC(C#N)CCC#N` (centres undefined), the Potency result was “inactive”.

As to `CCCCCCCCCCCCCCCC/C=C/C1CC(=O)OC1=O` (centres undefined), the Potency entry was “inactive”.

With `CC1(C)OC(=O)Nc2ccc(Br)cc21`, the Potency result was “inactive”.

Turning to `COC(=O)[C@@H]1[C@H]2C[C@H]3c4[nH]c5ccccc5c4CCN3C[C@@H]2CC[C@@H]1O`, the Potency result was “inactive”.

In the case of `N#CCc1cccc(C(F)(F)F)c1`, the Potency entry was “inactive”.

Regarding `CC(C)(C)C1CCC(=O)CC1`, the Potency result was “inactive”.

For the compound `CCCCOC(=O)CCCCCCCC(=O)OCCCC`, the Potency entry is “inactive”.

As to `Cc1ccccc1N=Nc1ccc(N=Nc2c(O)ccc3ccccc23)c(C)c1`, the Potency entry is “inactive”.

Take `Clc1cc(Cl)cc(Cl)c1`: the Potency entry was “inactive”.

In the case of `CCC(C)CCCC(C)(C)O` (centres undefined), the Potency entry was “inactive”.

For the compound `O=C(O)[C@H](O)c1ccccc1`, the Potency result is “inactive”.

In the case of `OCC(O)c1ccccc1` (centres undefined), the Potency result is “inactive”.

In the case of `CC(CC(=O)Cl)CC(C)(C)C` (centres undefined), the Potency entry is “inactive”.

For the compound `CC(C)SCc1ccco1`, the Potency entry was “inactive”.

In the case of `OCCC(F)(F)C(F)(F)C(F)(F)C(F)(F)C(F)(F)C(F)(F)F`, the Potency entry is “inactive”.

With `CC1CC(=O)CC(C)(C)C1` (centres undefined), the Potency entry was “inactive”.

With `CCCCCc1ccc(O)cc1`, the Potency result was “inactive”.

For `CC(=O)N(CC(=O)N(C)C)c1ccccc1`, the Potency entry was “inactive”.

For `COc1ccnc(CS(=O)c2nc3ccc(OC(F)F)cc3[nH]2)c1OC` (centres undefined), the Potency result was “inactive”.

With `O=CC=C(c1ccccc1)c1ccccc1`, the Potency result is “inactive”.

Consider `CCO[Si](CCC1CCC2OC2C1)(OCC)OCC` (centres undefined), for which the Potency result is “inactive”.

Turning to `COCCc1ccccn1`, the Potency result was “inactive”.

For `NCc1ccccc1`, the Potency result was “inactive”.

`CCCCCCCCCC#N`: the Potency entry is “inactive”.

With `O=C(CCS)OCC(COC(=O)CCS)(COC(=O)CCS)COC(=O)CCS`, the Potency entry is “inactive”.

Regarding `O=[N+]([O-])c1ccc2[nH]ncc2c1`, the Potency result was “inactive”.

In the case of `CN1[C@@H]2CC[C@H]1CC(NC(=O)n1c(=O)[nH]c3ccccc31)C2` (some centres undefined), the Potency entry was “inactive”.

For the compound `O=C1OC(OC(=O)c2cccnc2Nc2cccc(C(F)(F)F)c2)c2ccccc21` (centres undefined), the Potency entry was “inactive”.

As for `OC[C@@H](O)[C@@H](O)CO`, the Potency entry is “inactive”.

As for `Cc1ccc(Nc2ccc(O)c3c2C(=O)c2ccccc2C3=O)cc1`, the Potency entry is “inactive”.

As to `c1ccc(-c2nn[nH]n2)cc1`, the Potency result is “inactive”.

Turning to `Cc1ccc(N)nc1`, the Potency entry is “inactive”.

In the case of `O=C(CCCCCCC(=O)Nc1ccccc1)NO`, the Potency result is “inactive”.
